In all, about 220,000 compounds went through this assay and about 710 (0.32%) were called active. Rule as the data show it: active = binding response below about 49% or above about 150%; inactive = in between. What follows is part of a selection rich in actives, with near analogues and random picks from the rest.
Each molecule was assayed against Guanine nucleotide-binding protein G(o) subunit alpha (Homo sapiens) (UniProt P09471) (assay: RGS4-Galphao interaction inhibitors and enhancers – biochemical, multiplexed bead flow cytometry, primary screen (AID 1415;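 also: fluorescent Galphao activated with aluminum fluoride binding bead-coupled RGS4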)). Details: at 10 µM, actives lie on both sides.
Guanine nucleotide-binding protein G(o) subunit alpha (Homo sapiens), sequence (P09471 whole entry, looked up): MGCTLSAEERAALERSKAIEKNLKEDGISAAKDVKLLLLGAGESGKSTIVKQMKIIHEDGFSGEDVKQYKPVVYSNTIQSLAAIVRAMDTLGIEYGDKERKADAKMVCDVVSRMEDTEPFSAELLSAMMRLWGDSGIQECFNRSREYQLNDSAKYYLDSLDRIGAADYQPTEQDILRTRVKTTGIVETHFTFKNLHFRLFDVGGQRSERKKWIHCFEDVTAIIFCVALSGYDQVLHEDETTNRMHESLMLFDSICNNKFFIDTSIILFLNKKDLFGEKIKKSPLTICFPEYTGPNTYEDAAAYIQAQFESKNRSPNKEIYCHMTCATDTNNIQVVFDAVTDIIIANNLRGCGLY

Binding response (% of control), active:
Cc1cc2nc(C)n(CCCNC(=O)Nc3ccccc3)c2cc1C 158% [activator]
O=C(OCC1O[C@@H](OC(=O)c2cc(O)c(O)c(O)c2)[C@@H](OC(=O)c2cc(O)c(O)c(O)c2)[C@@H](OC(=O)c2cc(O)c(O)c(O)c2)[C@@H]1OC(=O)c1cc(O)c(O)c(O)c1)c1cc(O)c(O)c(O)c1 (some centres not stated) 1.38%
CC(=O)Nc1nc(N(C)C)nc(N(C)C)n1 14.5%
COc1cccc(C(=O)NCCSc2ccc(Br)cc2)c1 19.5%
COc1cc(C2/C(=C(\O)c3ccc4c(c3)CC(C)O4)C(=O)C(=O)N2Cc2ccco2)ccc1O (configuration not stated) 18.3%
Oc1ccc(N=Nc2nccs2)c(O)c1 -21.6%
CCOC(=O)NNc1cc(C(F)(F)F)ccn1 169% [activator]
COC(=O)c1ccccc1OCC(=O)N1CCN(c2ccc(Cl)cc2)CC1 349% [activator]

Binding response (% of control), inactive:
Cc1ccc(Cn2c(SCC(=O)N/N=C/c3ccccc3OCC(=O)O)nc3ccccc32)cc1 98.8%
CCN(CC)S(=O)(=O)c1ccc(NC(=O)c2cccnc2Cl)c(NC(=O)c2cccnc2Cl)c1 101%
COc1ccc(C2CC(c3ccccc3)Nc3ncnn32)cc1 (configuration not stated) 99.7%
C#CCO[C@@H]1C[C@H](n2cnc3c(=O)[nH]c(NC(=O)C(C)C)nc32)O[C@@H]1CO 81.4%
O=C(CSc1ccc([N+](=O)[O-])cn1)Nc1ccc(N2CCOCC2)c(Cl)c1 94.7%
COc1cccc2cc(/C(C)=N/NC(=O)c3ccco3)oc12 98%
Cc1onc(-c2ccccc2)c1C(=O)N=C(N)c1ccc(Cl)cc1 104%
Cc1ccsc1/C=N/Nc1ccc(Cl)nn1 108%
O=S(=O)(c1ccccc1)N(CC(O)CN1CCCCC1)c1ccccc1 (configuration not stated) 103%
CCOc1ccc(NC(=O)CSc2ncnc3c2sc2ccccc23)cc1 103%
Cc1ccc(C(=O)Nc2nc(N)n(-c3ccccc3)n2)cc1 103%
COc1ccc(COCCN2CCN(S(=O)(=O)c3ccccc3)CCC2=O)cc1 84%
CCN(CC)CCN1C(=O)C(=O)/C(=C(/O)c2ccc(OC)c(OC)c2)C1c1ccccn1 (configuration not stated) 99.2%
Cc1nc2cc(NC(=O)Nc3cccc(F)c3)ccc2n1C 91.6%
CC(=O)NS(=O)(=O)c1ccc(NC(=O)C2C3C=CC(C3)C2C(=O)O)cc1 (configuration not stated) 101%
O=C(O)CCCCCNc1ncnc2ccc(Br)cc12 98%
COc1ccccc1-n1cn[nH]c1=S 98.6%
CCCn1c(SCC(=O)N2CCc3ccccc32)nnc1-c1ccncc1 99.9%
COC(=O)CNc1nc(Cl)nc(N2CCC(C)CC2)n1 101%
Cc1nnc(SCC(=O)N2c3ccccc3C(C)(c3ccc(Cl)cc3)CC2(C)C)s1 (configuration not stated) 96.9%
Cc1cs/c(=N\N=C\c2ccc(O)cc2)n1Cc1ccco1 99.6%
O=C(CN(C(=O)c1csnn1)c1cccc(F)c1)NCc1ccc(F)cc1 97.4%
O=C(NCc1ccc2c(c1)OCO2)C12CC3CC(CC(C3)C1)C2 98.9%
COc1cc(OC)cc(C(=O)NCCSCc2ccco2)c1 93.2%
COC(=O)[C@H]1Cc2cnoc2C[C@]1(C)C(=O)O 101%
O=C(CCCCCn1c(=O)[nH]c2ccccc2c1=O)NCCc1c[nH]c2ccccc12 100%
Cc1ccc(N2C(=O)C3CC3C2=O)cc1 (configuration not stated) 100%
Cc1ccc2[nH]c(=O)c(CN3CCCCC3)c(-c3ccccc3)c2c1 101%
C=CCn1c(=NC(=O)c2ccc(S(=O)(=O)N3CCCC3)cc2)sc2cc(NC(C)=O)ccc21 94.5%
COC(=O)c1c(C(=O)OC)c(-c2cccc(C)c2)n2c1CS(=O)C2 (configuration not stated) 91.5%
Cc1ccc(C2NC(C(=O)O)CS2)cc1 (configuration not stated) 103%
CC(OC(=O)c1ccc2ccccc2n1)C(=O)c1ccccc1 (configuration not stated) 103%
COc1ccc(C2=NOC(COC(=O)c3ccc4ccccc4n3)C2)cc1 (configuration not stated) 99.3%
C=CCc1cccc2cc(C(=O)Nc3ccc(NC(C)=O)cc3)c(=O)oc12 102%
Fc1ccccc1/C=N/n1c(-c2cccnc2)n[nH]c1=S 102%
CCCn1cc(SCC(N)=O)c2ccccc21 82.2%
CCC(=O)Nc1nc(OC)cc(OC)n1 102%
O=C(NC1CCCCC1)c1ccc(CNc2c(N3CCOCC3)c(=O)c2=O)cc1 102%
O=C(CN1CCN(c2ccc(Cl)cc2)CC1)N1CCCC1 104%
CCCCCCCN=C(C)c1ccccc1O 103%
O=C(COc1ccc(/C=N/NC(=O)c2ccc(O)cc2)cc1)Nc1ccc([N+](=O)[O-])cc1 103%
CCc1c(C)nc2cc(-c3cccs3)[nH]n2c1=O 93.5%
Cc1ccc(Cn2ccc(NC(=O)C3C4CCC(C4)C3C(=O)O)n2)cc1 (configuration not stated) 103%
OCCC1CN(Cc2ccc(Oc3ncccn3)cc2)CCN1CCc1ccccc1 (configuration not stated) 98.9%
Cc1[nH]c2ccccc2c1/C=N/NC(=O)CNC(=O)c1ccc2c(c1)OCO2 111%
CCCCOC(=O)Cn1c(=O)n(CC(=O)OCCCC)c2cc(C)ccc21 103%
Cc1ccc(N2C(=O)C(Cc3ccccc3)NC2=S)cc1 (configuration not stated) 104%
CCC(=O)Nc1cccc(C2=NOC3(C2)C[C@@H](C(N)=O)N(C(=O)c2cc([N+](=O)[O-])cc([N+](=O)[O-])c2C)C3)c1 (some centres not stated) 96%
CC(=O)c1ccc(NC(=S)N(Cc2ccccc2)C(C)C2CC2)cc1 (configuration not stated) 106%

Reference: PubChem BioAssay AID1415 (NMMLSC, 2008)
